# Sampled rows, rich in hits. Any-hit rate of the full collection: about 1.8%.
# LYPLA1 inh: counter-screen for PME1 inhibitors: inhibitors of human LYPLA1; actives 0.16% (n = 320,000); inhibition, % at 5.9 µM; O75608; recombinant LYPLA1, FP-Rh probe fluorescence polarization;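 active means inhibition above the mean of all tested compounds plus 3 SD, set per campaign, cut at about 14% in these data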;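 further: inhibitors block serine hydrolase probe labeling of LYPLA1 so polarization falls; 0% = enzyme with DMSO and 100% = wells lacking LYPLA1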
# Target sequence (O75608 whole entry, looked up): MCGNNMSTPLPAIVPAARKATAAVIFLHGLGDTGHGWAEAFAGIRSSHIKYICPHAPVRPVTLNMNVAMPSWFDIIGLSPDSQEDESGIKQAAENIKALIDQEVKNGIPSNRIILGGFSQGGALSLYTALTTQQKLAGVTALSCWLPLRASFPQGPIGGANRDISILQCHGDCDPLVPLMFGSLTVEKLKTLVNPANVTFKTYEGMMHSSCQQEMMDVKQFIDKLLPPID
# GSTO1 counter: GSTO1 inhibition, counter-screen for RBBP9 inhibitors | actives 1.1% (n = 300,000) | recombinant GSTO1, activity-based probe fluorescence polarization | P78417 | inhibition, % at 5.96 µM;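 active means inhibition above the campaign mean inhibition plus 3 SD, cut at about 35% in these data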;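 further: 0% = GSTO1-1 with DMSO and 100% = wells lacking GSTO1-1 enzyme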
# PME-1 inh: PME-1 (human) inhibition; actives 0.53% (n = 320,000); recombinant PME-1, FP-Rh probe fluorescence polarization; inhibition, % at 5.9 µM; Q9Y570; AID 2130;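 active means inhibition above the campaign mean of all compounds plus 3 SD, cut at about 26% in these data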;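 further: competitive labeling of PME-1 active site by serine hydrolase directed probe; 0% = PME-1 with DMSO and 100% = wells lacking PME-1 enzyme; inhibitors block probe labeling so polarization falls and inhibition rises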
# Target sequence (Q9Y570 whole entry, looked up): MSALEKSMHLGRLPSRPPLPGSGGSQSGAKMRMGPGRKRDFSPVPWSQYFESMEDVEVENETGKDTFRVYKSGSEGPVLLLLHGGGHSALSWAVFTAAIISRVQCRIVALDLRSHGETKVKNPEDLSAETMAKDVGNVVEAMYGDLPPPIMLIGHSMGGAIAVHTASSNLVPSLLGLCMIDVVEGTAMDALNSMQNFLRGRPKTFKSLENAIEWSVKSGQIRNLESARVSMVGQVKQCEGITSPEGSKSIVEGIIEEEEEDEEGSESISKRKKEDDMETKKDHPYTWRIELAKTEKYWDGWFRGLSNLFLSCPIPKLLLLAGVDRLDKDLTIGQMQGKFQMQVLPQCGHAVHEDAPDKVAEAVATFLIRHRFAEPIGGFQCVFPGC
# Fam108B inh: Fam108B inhibition, counter-screen for RBBP9 inhibitors | AID 1947 | actives 0.33% (n = 300,000) | inhibition, % at 9.51 µM | recombinant Fam108B, FP-Rh probe fluorescence polarization;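 active means inhibition above the screen mean inhibition plus 3 SD, computed separately per campaign, cut at about 18% in these data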;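 further: inhibitors lower polarization as less probe binds the enzyme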
# PAD4 FP inh: inhibitors of human PAD4 | Q9UM07 | recombinant PAD4, RCA probe fluorescence polarization | inhibition, % at 6.36 µM | actives 0.41% (n = 330,000) | AID 485272;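 active means percent inhibition above a cutoff equal to the mean of all tested compounds plus 3 SD, cut at about 15% in these data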;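 further: 0% = PAD4 with RCA probe and DMSO and 100% = probe without PAD4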
# LYPLA2 counter: counter-screen for PME1 inhibitors: inhibitors of human LYPLA2; actives 0.38% (n = 320,000); O95372; recombinant LYPLA2, FP-Rh probe fluorescence polarization; inhibition, % at 5.9 µM;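 active means inhibition above the screen-wide mean plus 3 SD, limit set per campaign, cut at about 26% in these data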;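 further: 0% = LYPLA2 with DMSO and 100% = wells lacking LYPLA2 enzyme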
# LYPLA1 conf: counter-screen for PME1 inhibitors: confirmation of human LYPLA1 inhibitors; actives 69% (n = 480); shares compounds with LYPLA1 inh; inhibition, % at 5.9 µM; AID 2233; recombinant LYPLA1, FP-Rh probe fluorescence polarization;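 active means mean inhibition across replicates above the hit cutoff set in the primary screen, cut at about 15% in these data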;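 further: loss of FP-Rh probe labeling of LYPLA1 seen as lower polarization; 0% = LYPLA1 with DMSO and 100% = wells lacking LYPLA1 enzyme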
# * hit, by the source's call; . = no result given.
SMILES,LYPLA1 inh,GSTO1 counter,PME-1 inh,Fam108B inh,PAD4 FP inh,LYPLA2 counter,LYPLA1 conf
Cc1ccc(NC(=O)COC(=O)C2CC3C=CC2C3)cc1S(=O)(=O)N1CCCCC1 (centres undefined),20*,0,5,-2,1,6,33*
CC1(OC(=O)c2cnc3ccccc3n2)C(=O)C=C2C=C(C3CC3)OC=C2C1=O (centres undefined),58*,43*,66*,48*,38*,76*,27*
CCOc1ccc(/C=N/Nc2cc(N3CCOCC3)nc(C)n2)c(O)c1,30*,8,30*,10,-3,13,33*
CC(=O)c1ccc(-c2ccc(/C=C(/Sc3n[nH]c(C)n3)C(=O)O)o2)cc1,9,-8,7,11,2,4,.
O=C(NCCS(=O)(=O)N1CCC2(CC1)OCCO2)c1ccccc1,4,2,-2,0,3,-1,.
O=C(CNC(=O)c1ccc(Br)o1)NNC(=O)c1ccccc1O,1,33,-5,-3,-4,0,.
Cc1ccc2c(c1)c1c3n2CCN(C(=O)CN2CCN(C)CC2)C3CCC1 (centres undefined),1,11,3,-3,3,4,.
Oc1ccc(/C=N/NC(=S)Nc2cccnc2)c(O)c1,-1,9,6,13,-3,1,.
COc1cc2c(cc1OC)C(c1ccccc1C(F)(F)F)CC(=O)N2 (centres undefined),1,6,8,1,-1,2,.
COc1ccc(NC(=O)CS(=O)c2ccc(Br)cc2)cc1 (centres undefined),-6,5,6,1,-7,-3,.
COc1ccc(-n2cc(-c3ccccc3)c3c(NN4CCOCC4)ncnc32)cc1,14*,2,0,-4,-1,0,27*
O=C(Cc1ccccc1)N1CCC(c2nc(-c3ccc(F)cc3)no2)CC1,17*,-9,4,2,-3,5,7
Cc1noc(NS(=O)(=O)c2ccc(NC(=O)c3oc4ccc(Cl)cc4c3C)cc2)c1C,28*,3,9,2,-4,25,31*
CCc1ccc2c(c1)C1(NN=C(c3ccc(C)cc3)S1)C(=O)N2 (centres undefined),-2,-40,20,13,-6,3,.
Cc1cc(C)c2c(N)c(C(=O)Nc3nccs3)sc2n1,17*,-2,6,2,-1,0,11
Cc1sc2ncn(CC(=O)N3CCC(C(N)=O)CC3)c(=O)c2c1S(=O)(=O)N1CCOCC1,3,-2,0,-2,-1,0,.
CCC(C(=O)Nc1cc(Cl)c(OC)cc1OC)c1ccccc1 (centres undefined),1,2,2,-3,-5,6,.
Cn1ncc(Cl)c1C(=O)Nc1sc2c(c1C(N)=O)CCC2,29*,-4,5,-2,-8,0,4
CCN(CC)CC(O)Cn1c(C)c(-c2ccccc2)c2cc([N+](=O)[O-])ccc21 (centres undefined),0,-10,3,0,5,1,.
CCOC(=O)c1c(NC(=O)COC(=O)c2ccc([N+](=O)[O-])cc2)sc(C(=O)N(C)C)c1C,7,-2,-5,0,2,5,.
COc1ccc(CCNC(=O)CN(CCc2ccccc2)S(C)(=O)=O)cc1OC,22*,-4,0,-3,2,2,3
COC(=O)CCCC(=O)N1CCCC(C(=O)c2ccc(-c3ccccc3)cc2)C1 (centres undefined),21*,2,-3,7,2,3,29*
O=C(COc1ccc([N+](=O)[O-])cc1)Nc1ccccc1C(=O)NC1CC1,3,2,-5,0,-6,4,.
O=C1OCCC1Sc1nnnn1-c1ccc(Cl)cc1 (centres undefined),-5,-5,-2,-6,-6,0,.
O=C1c2ccccc2-c2onc3c(N4CCN(CCO)CC4)cc(N4CCN(C(=O)c5ccco5)CC4)c1c23,17*,37*,16,9,14,20,9
SMILES,LYPLA1 inh,GSTO1 counter,PME-1 inh,Fam108B inh,PAD4 FP inh,LYPLA2 counter,LYPLA1 conf
C=CCOc1cccc(C(=O)N2CCC(CCC(=O)NC3CC3)CC2)c1,23*,2,-6,-2,5,6,4
CC(NCc1ccc(S(N)(=O)=O)cc1)C(=O)Nc1ccc([N+](=O)[O-])cc1Cl (centres undefined),0,-1,-1,-3,-10,-6,.
NC(=O)c1cc(S(=O)(=O)NCc2cccc(Br)c2)cs1,15*,21,1,2,2,2,-5
COc1ncnc(-c2ccccc2)c1-c1ccccc1,2,-5,3,-2,-1,0,.
COC(=O)c1sc2cc(C(F)(F)F)cnc2c1-c1ccccc1,17*,-3,-4,6,-2,12,21*
N#Cc1ccccc1OCCCN1CCC(Cc2ccccc2)CC1,59*,1,2,2,-2,16,56*
COc1cc(/C=N\NC(=O)c2ccc(Cn3cc(Br)c([N+](=O)[O-])n3)o2)cc(OC)c1O,16*,-1,7,13,2,-2,10
CCN(CC(=O)Nc1c(F)cccc1F)C(=O)c1nn(C)c(=O)c2ccccc12,-1,.,7,.,-3,3,.
C/C(=N\NC(=O)c1nnn(-c2nonc2N)c1-c1cccs1)c1ccncc1,25*,-5,6,-3,0,6,1
Cc1nc(S/C(=C/c2ccc(-c3ccc(Cl)cc3)o2)C(=O)O)n[nH]1,20*,10,19,10,-2,3,19*
O=C(NNc1nc2c(F)cccc2s1)c1ccc(F)cc1,0,7,-7,4,-4,8,.
COc1ccc(CC(=O)Nc2ccc(S(=O)(=O)N3CCC(C)CC3)cc2)c(OC)c1,17*,.,-5,.,-2,-3,-5
Cc1nc([N+](=O)[O-])c(N2CCN(Cc3ccccc3)CC2)n1Cc1ccccc1,33*,1,6,0,1,-1,33*
COc1ccc(N2CCN(C(=O)COc3ccc4c(C)cc(=O)oc4c3C)CC2)cc1,0,3,0,-1,0,1,.

# From PubChem BioAssay
